Where “and” joins values, the source holds several entries; their conditions need not be identical. Identical values can stand only once. About 83,000 compounds went through this panel and 20% of them were active in at least one assay; those are over-represented in the sample as a whole.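 96-well plates, one dose, 48 hours. Percent growth reported; active if below 10.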 A number with no mark means an inactive call. Calls of active or inactive are those of the source.
What follows are compounds tested on MDA-MB-468 breast (assay: NCI-60 one-dose screen, 48 h (100 = growth as untreated, 0 = no growth, -100 = all killed)). Details: 10 µM unless noted.

SMILES | growth
CNCc1cccnc1 | 110%
C[n+]1c(/C=C/c2ccc(N(CCCl)CCCl)cc2)sc2ccccc21 | -0.963% (active)
CC(=O)O[C@H]1CCC2C3CCC4=C/C(=N/O)CCC4(C)C3CCC21C (some centres undefined) | 97.7%
CC1(C)C=Cc2c(ccc3c2[N+]([O-])=C2C3=C[C@@]34NC(=O)[C@]5(CCCN5C3=O)C[C@@H]4C2(C)C)O1 | 8.16% (active)
O=C(Cc1ccccc1)c1ccccc1 | 106%
Oc1ccc(O)c2c1C1(Cl)C(Cl)=C(Cl)C2(Cl)C1(Cl)Cl | 4.54% (active)
COc1ccccc1/C=C(/C)[N+](=O)[O-] | 14.4% and 103%
C[C@]12CC[C@H]3[C@@H](CC=C4c5nc(-c6ccc(Br)cc6)sc5CC[C@@]43C)[C@@H]1CC[C@@H]2O | 110%
CC[C@H](C)[C@H](NC(=O)C12C3C4C1C1C2C3C41NC)C(=O)N(C)[C@H](C[C@@H](OC(C)=O)c1nc(C(=O)N[C@@H](Cc2ccccc2)C[C@H](C)C(=O)OC)cs1)C(C)C (some centres undefined) | 1.25% (active)
CC1=C2C(=O)[C@H]3[C@@H](CC=C4C[C@@H](O)CC[C@@]43C)[C@@H]2CC[C@]12O[C@@H]1C[C@H](C)CN[C@H]1[C@H]2C | 85.6%
Cc1cccc(N=C2c3cc([N+](=O)[O-])ccc3-c3c2cc([N+](=O)[O-])cc3[N+](=O)[O-])c1 | -24.4% (active)
Fc1ccc2c(c1)c(-c1nc(-c3c[nH]c4ncccc34)cs1)cn2CCCCN1CCCCC1 | -56.6% (active)
O=C(O)c1cc(Cc2ccc(O)c(C(=O)O)c2)ccc1O (tested in a mixture with another compound) | -46.8% (active)
O=C1c2ccccc2C(=O)N1[N+](=O)[O-] | 89.2%
CC(=O)O[C@H]1C[C@@H]2OC3C=C(C)CCC3(C)[C@@]1(C)[C@@]21CO1 (some centres undefined) | -26.7% (active) and -40.4% (active)
O=C(CCl)c1ccc([N+](=O)[O-])o1 | -49.5% (active)
C=CCCCCCCCCC(=O)[O-].C=CCCCCCCCCC(=O)[O-].[Zn+2] | 115%

SMILES | growth
CNc1ccc(C(=O)CC(O)CCC(C)C2OC(=O)CC(O)CC(=O)CC(O)CC(O)CC(O)CC(O)CC3(O)CC(O)C(C(=O)OC)C(CC(O[C@@H]4O[C@H](C)[C@@H](O)[C@H](N)[C@@H]4O)/C=C/C=C/C=C/C=C/C=C/C=C/C=C/C2C)O3)cc1 (some centres undefined) | 36.5%
CCC(/C=C(C)/C=C/C(=O)c1c(O)c(-c2ccc(O)cc2)c[nH]c1=O)CO (centres undefined) | 98.5%
NC1CN2CCC1CC2 (centres undefined) | 108%
Cn1cc(-c2csc(-c3cn(CCCCN4CCCCC4)c4ccc(F)cc34)n2)c2cccnc21 | 93.3%
C/C(=C(\c1ccc(OCCN2CCOCC2)cc1)c1ccc(OC(=O)Cc2ccccc2)cc1)c1ccc(Cl)cc1 | 78.8%
CC1(C)N=C(N)N=C(N)N1c1ccc(CCC(=O)Nc2ccc(S(=O)(=O)F)cc2)c(Cl)c1 | 64.2%
CN[C@@]1(c2ccccc2Cl)CCCC[C@@H]1NCC1CCCO1 (some centres undefined) | 96.3%
C[C@]12CC[C@H]3[C@@H](CC=C4c5nc(N)sc5CC[C@@]43C)[C@@H]1CC[C@@H]2O | 91.2%
CNC(=O)Oc1ccc(Cl)cc1SSc1cc(Cl)ccc1OC(=O)NC | 85.2%
C=C1C(=O)O[C@H]2[C@H]1CC/C(COC(=O)C(=O)c1cn(Cc3ccccc3)c3ccccc13)=C\CC[C@@]1(C)O[C@@H]21 | -60.5% (active)
COc1ccc(C2=CC(c3ccc(OC)c(OC)c3)c3c(c4ccccc4oc3=O)O2)cc1OC (centres undefined) | -8.37% (active)
Cc1ccc(Nc2nc3c(s2)C2=CC[C@@H]4[C@H](CC[C@]5(C)C(=O)CC[C@@H]45)[C@@]2(C)CC3)cc1 | 32.3%
COc1cc2c(c(OC)c1OC)-c1ccc(O)c(=O)cc1[C@@H](NC(C)=O)CC2 | 62.8%
Cc1nnc([S-])s1.[Au+].c1ccc([PH+](c2ccccc2)c2ccccc2)cc1 | -68.6% (active)
Oc1c(O)c(Cl)c(Cl)c(Cl)c1Cl | 74.2%
CCCCOc1ccc(C(N)Cc2ccccc2)cc1 (centres undefined) | 76.2%
CC(C)CCC1(CCO)C(=O)NC(=S)NC1=O | 108%
